Assay results reported in PubChem BioAssay AID651784 (National Center for Advancing Translational Sciences (NCATS), 2012).
Records with an inconclusive call do not appear. Calls of active or inactive are those of the source. The call rests on the fitted dose curve; in most records, active means well fitted inhibition curve with a large enough effect; inconclusive means small, poorly fitted or top-dose-only effect; inactive means no such curve, though single readings can be large or run the other way.

Test: Acumen qHTS Assay for Inhibitors of the mTORC1 Signaling Pathway in MEF (Tsc2-/-, p53-/-) Cells: Hit Validation;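 further: phospho-rpS6 Ser235/236 immunofluorescence normalized to propidium iodide cell count; nearly all actives have a fitted effect of over 65% in size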;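 on activity change, negative = inhibition: cells exposed to compound for 24 hours; plate controls were DMSO for no effect and 7.5 nM rapamycin control for full effect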
Settings: Acumen imaging; activity change, negative = inhibition: at 37.3 µM (top of the series)
Potency means the concentration at half of the fitted maximal effect.

For `COc1ccc(NC(=O)CSc2nc3ccccc3n2Cc2cccc(OC)c2)cc1`, which activity change, negative = inhibition is on record?
The activity change, negative = inhibition was -5.71%.

For `Cn1nc(-c2ccc(OCC(=O)Nc3ccccc3)cc2)c2ccccc2c1=O`, which activity change, negative = inhibition is on record?
Its activity change, negative = inhibition is -11.2%.

For `CC(=O)Nc1ccc(NC(=O)c2nc(S(=O)(=O)Cc3ccc(F)cc3)ncc2Cl)cc1`, which Potency is on record?
Its Potency is 2.61 µM (active).

Which Potency does the source give for `CCCCN(C)CC(O)Cn1cc(/C=C/C(=O)c2ccc(C)cc2)c2ccccc21` (configuration not stated) here?
Its Potency is 13.1 µM (active).

Which activity change, negative = inhibition does the source give for `Cc1cc(NC(=O)c2ccco2)cc(-c2nc3cc(Cl)ccc3o2)c1O` here?
The activity change, negative = inhibition was -46.5%.

With `O=C(NC1CCCCC1)/C(=C/c1ccc(Cl)cc1)NC(=O)c1ccccc1` as the compound, how does the activity change, negative = inhibition read?
The activity change, negative = inhibition was -5.63%.

Which activity change, negative = inhibition does the source give for `Cc1ccccc1CN1C(=O)C(O)(CC(=O)c2cccc(Br)c2)c2ccccc21` (configuration not stated) here?
The activity change, negative = inhibition was -20%.

With `CCOc1ccccc1Nc1nc(-c2cccc(Cl)c2)c2c(n1)-c1ccccc1OC2` as the compound, how does the activity change, negative = inhibition read?
The activity change, negative = inhibition was -15.1%.

For `CCCC(=O)OC1=CN(Cc2ccccc2)S(=O)(=O)c2ccccc21`, which activity change, negative = inhibition is on record?
Its activity change, negative = inhibition is -27.1%.

With `COc1ccccc1CNC(=O)CCCn1c(=O)c2cccn2c2ccccc21` as the compound, how does the activity change, negative = inhibition read?
The activity change, negative = inhibition was -1.89%.

Which Potency does the source give for `CC(=O)C1=C(c2ccccc2)N(C(C)=O)n2c(nnc2C2CCCCC2)S1` here?
Its Potency is 7.36 µM (active).

With `O=C(CCS(=O)(=O)c1nc(-c2cccs2)cc(C(F)(F)F)n1)Nc1cccc(O)c1` as the compound, how does the activity change, negative = inhibition read?
The activity change, negative = inhibition was -112%.

For `COc1ccc(OCC(O)Cn2c(=N)n(CCN3CCCCC3)c3ccccc32)cc1` (configuration not stated), which Potency is on record?
Its Potency is 16.5 µM (active).

For `COc1ccc2c(c1)CC(C(=O)Nc1cc(Cl)ccc1C)CO2` (configuration not stated), which activity change, negative = inhibition is on record?
The activity change, negative = inhibition was -12.5%.

Which Potency does the source give for `Cc1ccc(OCC(O)Cn2c(=N)n(CCN3CCCCC3)c3ccccc32)cc1` (configuration not stated) here?
The Potency was 10.4 µM (active).

For `CCCCOC(=O)c1ccc(NC(=O)c2ccc3c(c2)CCN3S(=O)(=O)c2ccccc2)cc1`, which activity change, negative = inhibition is on record?
Its activity change, negative = inhibition is -14.2%.

Which Potency does the source give for `COc1ccc(OC)c(Nc2c3c(nc4ccccc24)CCC3)c1` here?
The Potency was 3.29 µM (active).

With `Cc1ccc(-c2nnn(CC(=O)N(CC(=O)NCCC(C)C)c3ccc(F)cc3)n2)cc1` as the compound, how does the activity change, negative = inhibition read?
Its activity change, negative = inhibition is 20.3%.

Which Potency does the source give for `Cc1ccccc1S(=O)Cc1ccc(C(=O)N2CCN(c3cccc(C)c3C)CC2)o1` (configuration not stated) here?
The Potency was 6.56 µM (active).

With `Cc1ccc([C@H]2Nc3ccc(S(=O)(=O)Nc4cccc(Cl)c4C)cc3[C@H]3C=CC[C@H]32)cc1` as the compound, how does the activity change, negative = inhibition read?
Its activity change, negative = inhibition is 8.84%.

Which Potency does the source give for `Cc1cccc(NC(=O)Cn2cc(C(=O)C3CCCCC3)c3ccccc32)c1C` here?
The Potency was 1.04 µM (active).

For `Cc1ccc(C)c(N2CCN(CCCNC(=O)Nc3ccc(Cl)cc3)CC2)c1`, which activity change, negative = inhibition is on record?
The activity change, negative = inhibition was -77%.
